Here are results for 46 sequences from the supplement of paper PMC11417369.

± gives the standard deviation of the averaged measurements. In all, about 25,000 sequences were measured (“ln(normalized median fluorescence intensity)”: median about 7.9, highest 2% from about 11 on). Many of the other results were omitted from the sample, so the highest values are more common in it than they were.

This experiment concerns PfAP2-I AP2 domain 3 (GST-tagged). Briefly: gcPBM binding intensity (ln(normalized median fluorescence intensity)); higher = stronger DNA binding. The method in brief: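 After 1 h on an Agilent 4 × 180k array of primer-extended double-stranded 36-bp intergenic genomic probes and negative controls, bound GST-tagged P. falciparum DNA-binding domains were detected with Alexa488 anti-GST antibody and scanned at 488 nm. The domains had been expressed in E. coli, and binding took place in 1× PBS with 1% milk, 0.2 mg/ml BSA, 0.5% salmon testes DNA and 0.03% Triton X-100. Binding intensity is the highest Masliner-normalised natural-log median intensity across replicate spots of either probe orientation.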
On to “ATATATATGTATACATGTACATATTTTATTATGTGC [XGTACX_site7207]”, for which the “gcPBM binding intensity (ln)” value amounted to 7.9 ± 0.61.
For “TGGTATATTATTTTTTGTACACATAAATGAAACATT [XGTACX_site5345]” the value was 8.04 ± 0.22; for “TAAAAAAAAAAGTATACACACTTCTTAATGTCAACA [CACACA_site4818]”, 7.36 ± 0.46.
To “ACAATGTCATTTGCTAGTACGCATATTGGTTGTAAA [XGTACX_site8924]” belongs 7.76 ± 0.24; to “TAATATATATAACAAGTGCAAAAAAATATAGATATT [GTGCAC_site9625]”, 9.38 ± 0.33; to “TATAAGAGGATATATACACACAAAAATATGTACAGT [CACACA_site6885]”, 7.92 ± 0.52.
On to “TTCTTTGTAGTATATTAACACACAACTGTTTATAAT [CACACA_site9305]”, for which the “gcPBM binding intensity (ln)” value is 8.02 ± 0.59.
Regarding “AAAAAGAACAGAAACACACAAATAAAATAAAATTGT [CACACA_site6921]”, the “gcPBM binding intensity (ln)” value amounted to 7.72 ± 0.61.
With “AGGCACGTGTTATATACACACATAATCAAATAAACT [CACACA_site7852]”, the “gcPBM binding intensity (ln)” value was found to be 8.11 ± 0.61.
For “CTATAATATTAGTGCACACACAAAAATGTACTAAAC [CACACA_site6442]” the value was 11.6 ± 0.62; for “GTATTATTTTATGATGCATGTGTATTTCATATATGC [TGCATGCA_site660]”, 7.74 ± 0.49.
To “AAAAAAAAATATATTGCACACCTCTCAATAAAAAAA [CACACA_site172]” belongs 10.3 ± 0.43; to “TAATTAGATTATTTTTGTACATATTATTATAGGTTA [XGTACX_site2077]”, 7.59 ± 0.26; to “TTATATGCACTTTTTGCACACGTATGAATAACAAAA [CACACA_site1811]”, 10.8 ± 0.86.
To “AAATATAATTAATGATGTACACTTATAGATATTGAT [XGTACX_site8435]” belongs 8.09 ± 0.24; to “TATATCATATAAAACCGTACATACATACTTAATTGT [XGTACX_site6822]”, 7.8 ± 0.29.
Regarding “ATCAACATTATGGTTAGTACTTAGTGAATTGTTAAT [XGTACX_site4926]”, the “gcPBM binding intensity (ln)” value is 7.63 ± 0.59.
To “TTTATTTTATCATTTGCACACGCACCCCCACATAAA [CACACA_site8007]” belongs 10.4 ± 0.26; to “TATATATATATCAAGTGTACTTGTGTTTGTAATATT [XGTACX_site8854]”, 9.165 ± 0.049.
As to “CACCCTTTACACAAGGTGCATACTTTATTATATTTT [GTGCAC_site9778]”, the “gcPBM binding intensity (ln)” value is 9.305 ± 0.049.
Take “TATAATAGTTCATAGGTGCAATATAATAAATTTATA [GTGCAC_site9573]”: the “gcPBM binding intensity (ln)” value came to 11.2 ± 0.47.
Consider “AATTCTTTACTATTCACACATATAAATATTCACTTT [CACACA_site4886]”, for which the “gcPBM binding intensity (ln)” value stood at 8 ± 0.7.
For “TAAATTATAACGTGCACACATATTTAAAATGAAATG [CACACA_site2820]” the value was 11.3 ± 0.23.
For “AAAAATGTATGTATGGTGCAGTATTCATATCATTTT [GTGCAC_site9458]” the value was 10.93 ± 0.057; for “AAAAAAAAAAAAAAAAGTACATGAAAAAAAGAAGAA [XGTACX_site8384]”, 8.7 ± 0.27; for “AAAAGGAAAATACTAGCACACAATATATAATAAACA [CACACA_site285]”, 7.99 ± 0.49.
For “ATATAATAAGGTTAAGCACACATATTACATATATAA [CACACA_site9110]” the value was 8.35 ± 0.23; for “GGGAATATAAGTACACGATAATATGTGATAAGGTCT [CACACA_negctrl_site1502]”, 8.28 ± 0.86; for “ATACATATATGTGTGTGTACATAAATGTATATATTT [XGTACX_site6242]”, 7.93 ± 0.38.
Consider “ATAGGCACTTTTTGCACACGTATGAATAACAAAATA [CACACA_site5069]”, for which the “gcPBM binding intensity (ln)” value is 9.54 ± 0.13.
For the sequence “GAAATTTGTTATTGCACACAAATTTTTCTTTTTTTA [CACACA_site2339]”, the “gcPBM binding intensity (ln)” value is 10.14 ± 0.028.
For “CAATATTATAGATATACACACATAATGTGTAAAAAC [CACACA_site6631]” the value was 7.87 ± 0.79; for “ATTTTTATTCAGTTCACACACGCTTTAATATTATAT [CACACA_site3465]”, 8.3 ± 0.58; for TATTATTATTTTATGGTGCAAAAAAAAAAAAAAAAA, 10.9 ± 0.61.
On to TGAAATTTTATTAATGTGCACATATATTTATTGTTC, for which the “gcPBM binding intensity (ln)” value was 9.77 ± 0.26.
CTAAATTATAGATCAGTGCAATTTAATATGAGTCCA: the “gcPBM binding intensity (ln)” value came to 8.91 ± 0.22.
“GTATTATTATTTTATGCATGTACATTGAATTATATT [TGCATGCA_site34]”: the “gcPBM binding intensity (ln)” value was 8.26 ± 0.44.
For ATTTTCATGATAAAGGTGCAATTATTTTTATAAGAA the value was 10.9 ± 0.53; for “TTAATTTATTTATGCACACATATATAATTACCCATA [CACACA_site682]”, 10.2 ± 0.67; for “TATATAGAAAACAAGGCATGCAAATAACAAATTGTG [TGCATGCA_site473]”, 8.32 ± 0.91.
On to “ACATAAATATATGACACACACACATATTATATATAT [CACACA_site3065]”, for which the “gcPBM binding intensity (ln)” value came to 8.36 ± 0.52.
To “TATTCGTGCAATAATAGTACACTTATAAATTATTCA [XGTACX_site8993]” belongs 11.2 ± 0.66.
For “TTTAATTTTCGGTGTGCACACAACTATGAGTTTTTA [CACACA_site3034]”, the “gcPBM binding intensity (ln)” value was 9.565 ± 0.035.
On to “TTTGAAATATATTTAGTGCATATATATTGATTATAA [GTGCAC_site9604]”, for which the “gcPBM binding intensity (ln)” value came out at 10.4 ± 0.34.
For “AAATTAAAATATAATACACACATAAAAAAAAAATCA [CACACA_site5918]” the value was 7.68 ± 0.61.
As for “TAGAACAAATAAAACACACACATATATATATATATG [CACACA_site2768]”, the “gcPBM binding intensity (ln)” value amounted to 8.06 ± 0.41.
